About 83,000 compounds went through this panel and 20% of them were active in at least one assay; those are over-represented in the sample as a whole.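 The endpoint reported here, percent growth, reads 100 for growth as untreated, 0 for no net growth and -100 for all cells dead.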 Values without a mark were called inactive. The source made the active and inactive calls. Rule for the calls: active = growth percent below 10; inactive = the rest.

For the first assay, the system named is 786-0 renal. In words: NCI-60 one-dose screen, 48 h (100 = growth as untreated, 0 = no growth, -100 = all killed). The settings on record: 10 µM unless noted.
`O=C(N/N=C/c1ccc(-c2ccc(O)cc2)o1)c1[nH]c2ccc(Br)cc2c1-c1ccccc1`: the growth is -16.7% (active).
Still for that read-out and setting: then `CC(=O)Nc1ccc(-c2cn(-c3cccc(C(=O)Nc4ccc(N5CCN(C)CC5)cc4)c3)nn2)cn1`, with 12.5%; and `COc1cc2oc(-c3cccc(NC(=O)[C@H](Cc4ccccc4)NC(=O)OC(C)(C)C)c3)cc(=O)c2c(OC)c1OC`, with 43.8%.

The next assay deals with COLO 205 colon. The assay is described as above. As to conditions: 10 µM unless noted.
For `Cc1cc(N=C2NC(=O)CS2)n[nH]1`, the growth is 108%.
The same measure, in the same setting: then `CNC(=O)c1cc(Oc2ccc3nc(NC(=O)Nc4cccc(OC(F)(F)F)c4)sc3c2)ccn1`, with 68.2%; and `COc1cc2c(c(OC)c1OC)C(=O)CC(c1cccc(NC(=O)c3cc([N+](=O)[O-])ccc3Cl)c1)O2` (configuration not stated), with 37.1%.
Turning to `COc1ccc2cc([C@H](C)C(=O)N/N=C/c3ccc(Br)cc3)ccc2c1`, the growth is 108%.
`CCCCCCCCc1ccc(C(=O)Nc2ccc(C)cc2C(=O)O)cc1C`: the growth was 114%.
The same measure, in the same setting: the same measure for `CSc1ccccc1NC(=O)c1ccc2nn(/C(C#N)=C/c3ccccn3)nc2c1`: -84% (active); for `COCOc1ccc2c(=O)c(C)c(C(=O)N[C@@H](Cc3ccccc3)C(O)C(=O)NCCc3ccc(OC)cc3)oc2c1` (some centres not stated): 139%.
Same read-out and setting: then `COc1ccc(NC(=O)Cn2c(/C=C/c3cccc([N+](=O)[O-])c3)nc3ccccc3c2=O)cc1`, with 98.8%; and `CC1(C)CC[C@]2(C(=O)Nc3ccc(Br)cc3)CC[C@]3(C)C(=CCC4[C@@]5(C)C[C@@H](O)[C@H](O)[C@@](C)(CO)C5CC[C@]43C)C2C1` (some centres not stated), with -74.1% (active); and `O=c1onc(-c2cc3ccccc3nc2Cl)n1-c1cccc2ccccc12`, with 56.4%.
On the same count and under the same terms, then `CCN(CC)CCOc1ccc(Nc2ncc3cc(-c4ccc(O)c(C#N)c4)c(=O)n(C)c3n2)cc1`, with 36.2%.
Consider `N#Cc1c(NCc2ccccc2)n[nH]c1Nc1ccccc1`, for which the growth is -8.53% (active).
Same read-out and setting: then `CCCSc1nc(NCCc2c[nH]c3ccccc23)c(C#N)c(-c2ccc(OC)cc2)n1`, with 61.3%; and `COc1cc(C2CC(c3cc(OC)c(OC)c(OC)c3)=NN2C(C)=O)ccc1OCc1ccc(F)cc1` (configuration not stated), with 58.5%; and `CN1CCN(Cc2ccc(C(=O)Nc3cccc(C#Cc4cccc5[nH]nc(N)c45)c3)cc2C(F)(F)F)CC1`, with -87% (active).
For the compound `COc1ccc(C(=O)/C=C/c2cccc3ccccc23)cc1S(N)(=O)=O`, the growth was -78.6% (active).
As for `COc1cc(/C=C/C(=O)c2ccc(C)cc2)ccc1Oc1nc(Nc2ccc(F)cc2)nc(N(C)C)n1`, the growth is 86.8%.
With `COc1cc2oc(-c3cccc(C(=O)Nc4ccc(Cl)cc4)c3)cc(=O)c2c(OCCNC(=O)[C@@H](N)CCC(=O)O)c1OC`, the growth was 70.6%.
As to `C=C1CCC2C3(C)COC(c4ccc(F)cc4)OC3CCC2(C)C1CC(O)C1=CCOC1=O` (configuration not stated), the growth is 22.8%.
Regarding `COc1ccc(-c2c(Nn3cnnn3)no[n+]2[O-])cc1`, the growth is 55.1%.
For `CC1=C(C(=O)c2ccccc2)C(c2cccc3ccccc23)n2c(nc3ccccc32)N1` (configuration not stated), the growth was 65.3%.
Take `CC1(C)CC[C@]2(C(=O)Nc3ccccc3)CC[C@]3(C)C(=CCC4[C@@]5(C)C[C@@H](O)[C@H](O)[C@@](C)(CO)C5CC[C@]43C)C2C1` (some centres not stated): the growth is 31.6%.
Same read-out and setting: then `CC(=O)Nc1ccc(-c2cn(-c3cccc(C(=O)Nc4ccc(N5CCN(C)CC5)cc4)c3)nn2)cn1`, with 72%; and `COc1cc2oc(-c3cccc(NC(=O)[C@H](Cc4ccccc4)NC(=O)OC(C)(C)C)c3)cc(=O)c2c(OC)c1OC`, with 33.8%.

The record behind these values is PubChem BioAssay (NCI).
